About 2,100 (0.66%) of roughly 320,000 compounds were called active. Roughly 53% stayed inconclusive and do not appear here. The sample holds actives, similar compounds and a random draw of the others, so the mix is not that of the screen. The call rests on the fitted dose curve; in most records, active means well fitted inhibition curve with a large enough effect in the signal ratio, with a control signal flat (not every such curve was filed as active); inconclusive means small, poorly fitted or top-dose-only effect, or effect the other way, or a change in a side signal; inactive means flat fitted curve, though single readings scatter; the % refers to the signal ratio.
Potency means the concentration at half of the fitted maximal effect.

This test is described as follows: qHTS Assay for Lipid Storage Modulators in Drosophila S3 Cells.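 On cell number change: cells counted by Cell Tracker Red CMTPX staining in the red channel.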 On lipid storage change, negative = inhibition: on the % scale 0 is the no-effect control and ±100 the full control effect. Conditions: BODIPY lipid droplet fluorescence, 18-24 h, cells fed with added oleic acid; cell number change: measured here: cell count max response; series mostly up to 46.1 µM. Summed up: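 Drosophila S3 cells got compounds at several concentrations plus oleic acid (400 uM solution). Laser-scanning cytometry with 488 nm excitation read lipid droplets at 500-530 nm and cells at 575-640 nm. Percent activity was relative to 20 uM Triacsin C.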
As for `CCCCC(C)(O)C/C=C/[C@H]1[C@H](O)CC(=O)[C@@H]1CCCCCCC(=O)OC` (stereo partly drawn), the Potency is 23.1 µM (active) and the cell number change was -1.2%. For `COC(=O)c1ccccc1NC(=O)N1CCN(c2ccccc2F)CC1` the same measures were “inactive” and 25.6%. For `CCOc1c([N+](=O)[O-])cc2c(C)c(C(=O)N3CCN(C)CC3)oc2c1OCC` the same measures were “inactive” and -1.04%. As for `Cn1cncc1C#Cc1ccc2cc(C3(O)CCCCC3)oc(=O)c2c1`, the Potency entry is “inactive” and the cell number change is -13.7%. In the case of `C=CCn1c(CNC(=O)c2ccccc2F)nnc1SCC(=O)NC(C)c1ccccc1` (stereo not drawn), the Potency result was “inactive” and the cell number change came to 1.35%. The matching figures for `COc1ccc2c(c1)c(CC(=O)OC(C)C(=O)N(C)C)c(C)n2C(=O)c1ccc(Cl)cc1` (stereo not drawn): 1.46 µM (active) and -15.8%. The matching figures for `COc1ccccc1NC(=O)C1=C(C)Nc2nnnn2C1c1cc(Br)ccc1OC` (stereo not drawn): “inactive” and 1.78%.

`COc1ccc(-c2nnn(CC(=O)N3CCN(c4ccc(F)cc4)CC3)n2)cc1`: the Potency result is “inactive” and the cell number change amounted to 0.734%. The matching figures for `Cc1cccc(C(=O)O/N=C/c2ccc(Br)cc2)c1`: “inactive” and 7.42%. Consider `COc1ccccc1NC(=O)CCNC(=O)c1ccc(C)cc1`, for which the Potency entry was “inactive”.

Consider `N#Cc1c(Cl)nc(SCc2ccccc2)nc1-c1ccccc1`, for which the Potency entry was “inactive” and the cell number change was found to be -2.68%. For `CCc1cc(C(=O)OC)c(NC(=O)CC2Nc3cc(C)c(C)cc3NC2=O)s1` (stereo not drawn) the same measures were “inactive” and -3.56%.

`COc1ccc(NC(=O)CN2C(=O)NC3(CCCC3)C2=O)c(OC)c1`: the Potency result was “inactive” and the cell number change came to -7.62%.

`CCc1cc2c(-c3ccccc3)cc(=O)oc2cc1OCC(C)=O`: the Potency is 0.651 µM (active) and the cell number change is -1.82%. For `Cc1cccc(-n2cc(CN3CCCN(C=O)CC3)c(-c3cccc(F)c3)n2)c1` the same measures were “inactive” and -4.39%. For the molecule `Cc1ccc(S(=O)(=O)CCC(=O)Nc2nc(-c3cccnc3)cs2)cc1`, the Potency was 13 µM (active) and the cell number change worked out at -24.9%. As to `Oc1ccccc1Oc1ncc(Br)c(Cl)n1`, the Potency result is “inactive” and the cell number change was 10.9%. For `O=C(CSc1ccc([N+](=O)[O-])cn1)Nc1nccs1` the same measures were 18.4 µM (active) and 2.83%. Take `CCN(CC)C(=O)CSc1nc(C)cc(C)n1`: the Potency result was “inactive” and the cell number change is -1.44%. Regarding `CCOC(=O)C1(CC2CC2)CCN(C(=O)c2cccnc2C)CC1`, the Potency entry was “inactive” and the cell number change is 26%. The matching figures for `Cc1ccccc1NS(=O)(=O)c1ccc(C)c(C(=O)N2CCOCC2)c1`: “inactive” and 1.29%. Regarding `COCCOC(=O)c1c(NC(=O)COC(=O)Cc2cccc(OC)c2)sc(C(N)=O)c1C`, the Potency is 6.51 µM (active). Regarding `CC(C)c1c(C(=O)N/N=C/c2ccccc2OCc2c(F)cccc2Cl)nnn1-c1nonc1N`, the Potency result is “inactive”.

For the molecule `Cc1ccc(NC(=O)c2ccc(Cl)c(NC(=O)c3cccs3)c2)cc1`, the Potency was 25.9 µM (active) and the cell number change was found to be 17.6%. Regarding `COc1ccc(Cn2nnnc2CN(Cc2cc3cccc(C)c3[nH]c2=O)C2CCCC2)cc1`, the Potency entry was “inactive” and the cell number change amounted to -3.93%. Regarding `CCOc1cc(C(=S)N2CCN(C)CC2)ccc1OCC(=O)N1CCOCC1`, the Potency result was “inactive” and the cell number change worked out at -0.877%.

Regarding `Cc1cc[n+]2c3c(cccc13)CCC2`, the Potency entry is “inactive” and the cell number change came out at 21.6%. For `O=C(NC1CCCC1)C(c1ccc(F)cc1)N(C(=O)c1csnn1)C1CC1` (stereo not drawn) the same measures were “inactive” and -11.5%. The matching figures for `Cc1ccc(CN2C(=O)/C(=C3\SC(N4CCOCC4)=NC3=O)c3cc(Br)ccc32)cc1`: “inactive” and 15.8%.

In the case of `Cc1ccc2cc(CN(Cc3ccco3)C(=S)NCC3CCCO3)c(=O)[nH]c2c1` (stereo not drawn), the Potency result was “inactive” and the cell number change was found to be 3.25%. The matching figures for `Cc1ccnc(NC(=O)CCC(=O)N(CC(=O)NC(C)(C)C)Cc2ccc3c(c2)OCO3)c1`: 23.1 µM (active) and -17.5%. The matching figures for `Cc1cc(N2CCOCC2)nc2cc(O)ccc12`: “inactive” and -2.46%.

On to `CCOC(=O)C1CCCCN1Cc1cc(Cl)ccc1O` (stereo not drawn), for which the Potency entry is “inactive” and the cell number change stood at -14.7%. Consider `CCCc1cc(=O)oc2cc(C)cc(OC(C)C(=O)NCCCN3CCOCC3)c12` (stereo not drawn), for which the Potency entry is “inactive” and the cell number change was 6.42%. In the case of `CCN(CC)S(=O)(=O)c1c(OC)cc(C)c(Cl)c1C`, the Potency entry was “inactive” and the cell number change is 8.74%. The matching figures for `Cc1cccc(-c2nc3sc(C)cc3c(=O)o2)c1`: “inactive” and 1.66%. With `Cc1ccc(NC(=O)CS(=O)CC(=O)Nc2ccccc2-c2ccc(C)o2)cc1` (stereo not drawn), the Potency result was “inactive” and the cell number change is 17.8%. The matching figures for `O=C(CNS(=O)(=O)c1ccc(Br)s1)NC1CCCc2ccccc21` (stereo not drawn): “inactive” and -8.37%.

`Cn1cc(S(=O)(=O)N2CCOCC2)cc1C(=O)Nc1cccc(Cl)c1`: the Potency was 7.31 µM (active) and the cell number change is -6.63%.

Consider `Cc1cc(C)nc(CCNC(=O)C2CCC(=O)N(Cc3ccccc3F)C2)n1` (stereo not drawn), for which the Potency entry is “inactive” and the cell number change is 14.5%. `CCOC(=O)CCN`: the Potency result is “inactive” and the cell number change is 3.17%. Turning to `CC1=C(C(=O)OCc2ccccc2)C(c2cccc([N+](=O)[O-])c2)NC(=O)N1` (stereo not drawn), the Potency result was “inactive” and the cell number change is 10.6%. The matching figures for `Cc1ccc2c(c1)N(C(=O)CSc1nncn1C)C(C)(C)c1ssc(=S)c1-2`: “inactive” and -13.4%. For the molecule `O=C(NCCc1ccc(Cl)cc1)Nc1ccc(F)cc1`, the Potency result was “inactive” and the cell number change stood at -2.02%. The matching figures for `CN1C(=S)SC(C)(NO)C1(C)C` (stereo not drawn): 5.17 µM (active) and -11.6%. `O=C(O)c1cccc(NC(=O)C2CC(=O)N(Cc3ccccc3)C2)c1` (stereo not drawn): the Potency was 4.61 µM (active) and the cell number change turned out to be -0.647%. Regarding `CCCCN1C[C@H](Cc2ccccc2)[C@@H](CC(=O)NCc2ccc(OC)cc2)C1=O`, the Potency entry was “inactive” and the cell number change was found to be 2.91%. With `COc1cccc(OCc2cc(C(=O)N3CCC(c4ccncc4)CC3)no2)c1`, the Potency is 4.11 µM (active).

Consider `Cn1ncc2c(Nc3cccc([N+](=O)[O-])c3)ncnc21`, for which the Potency result is “inactive” and the cell number change was -17%. As to `CN(CCCCOc1ccc(F)cc1)Cc1ccccc1`, the Potency result was “inactive” and the cell number change turned out to be 9.09%.

As to `CCOC(=O)c1nnn(-c2nonc2N)c1CSc1nnc(N)s1`, the Potency result was “inactive”.

As for `Cn1cccc1CC(=O)N/N=C/c1ccc(Cl)cc1`, the Potency entry is “inactive” and the cell number change came out at -7.57%.

In the case of `CCCCCC/C=N/Nc1nnc(Cc2ccc(OC)c(OC)c2)c(=O)[nH]1`, the Potency entry is “inactive”. For the molecule `Cc1ccc(N2CCN(S(=O)(=O)c3cccs3)CC2C)cc1` (stereo not drawn), the Potency is 3.66 µM (active) and the cell number change was found to be -24.3%. The matching figures for `CCOC(=O)N1CCN(CC(O)COc2ccccc2C(C)C)CC1` (stereo not drawn): “inactive” and -2.25%.

`COc1ccc(NC2CCCN(C(=O)c3ccncc3)C2)cc1` (stereo not drawn): the Potency result is “inactive” and the cell number change is -9.17%.

Consider `Cc1cccc(NC(=O)C2CCCN2C(=O)NC2CCCCC2)c1` (stereo not drawn), for which the cell number change worked out at -1.91% and the lipid storage change, negative = inhibition was 9.23% [at 9.22 µM] (inactive).

For the molecule `CCCCC(=O)N1CCCC(C(=O)OCC)C1` (stereo not drawn), the Potency entry is “inactive” and the cell number change was 23.1%. As for `O=C(CCSc1ccccc1)Nc1ccccc1C(=O)N1CCCC1`, the Potency result was “inactive” and the cell number change was determined as -3.09%.

Turning to `O=C(CNS(=O)(=O)c1ccccc1)OCC(=O)c1ccc(F)cc1`, the Potency entry was “inactive” and the cell number change is 14.3%. The matching figures for `Cc1cccc(-n2c(SCc3cc(=O)n4ccsc4n3)nc3ccccc32)c1`: 14.6 µM (active) and -9.74%. The matching figures for `CCCN1CCc2c(sc(NC(=O)c3ccc(S(=O)(=O)N4CCN(C(=O)OCC)CC4)cc3)c2C(N)=O)C1`: “inactive” and -7.97%.

The values are drawn from PubChem BioAssay AID2685 (National Center for Advancing Translational Sciences (NCATS), 2010).
